# Laboratory results as given in PubChem BioAssay (Tox21).
# Values without a mark were called inactive. Results filed as inconclusive are left out. Where a call stands in place of a potency, no number is given. The source made the active and inactive calls. Unless noted, calls follow the shape of the dose curve; as a rule, active = well fitted curve in the direction sought with a large enough effect in the repeat runs; inconclusive = weak or mixed curves; inactive = no such curve, though single readings can be large; an effect the other way counts as inactive or inconclusive.
# What was measured:
# [1] = qHTS assay for small molecule agonists of the p53 signaling pathway (AID 651631; calls by dose curve; also: nearly all actives have a fitted effect of over 15% in size; also: potency is read from the fitted curve at half-maximal effect)
# Outline: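 Beta-lactamase reporter activity under p53 response elements was quantified in HCT-116 cells by FRET fluorescence, following 16 h incubation with test compounds at 37 °C and 2 h substrate development at room temperature.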
# [2] = qHTS assay for small molecules that induce genotoxicity in human embryonic kidney cells expressing luciferase-tagged ATAD5 (AID 651632); also: nearly all actives have a fitted effect of over 15% in size; also: potency is read from the fitted curve at half-maximal effect
# Outline: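 Cells were seeded at 2,000 per well, dosed with compound, and incubated 16 hr at 37C in 5% CO2. Luciferase activity was then quantified after a 30 min room-temperature incubation with Amplite.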
# [3] = qHTS assay for small molecule agonists of the p53 signaling pathway - cell viability (AID 651633; calls by dose curve;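 also: p53RE-bla HCT reporter cells with a stable beta-lactamase p53 reporter; series mostly up to about 83 µM; nearly all actives have a fitted effect of over 30% in size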)
# Outline: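 p53RE-bla cells were treated with compound for 16 hours at 37 C. Cytotoxicity was then measured as CellTiter-Glo luminescence after 30 min at room temperature.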
# [4] = qHTS assay for small molecules that induce genotoxicity in human embryonic kidney cells expressing luciferase-tagged ATAD5 - cell viability (AID 651634; calls by dose curve; also: nearly all actives have a fitted effect of over 25% in size; also: potency is read from the fitted curve at half-maximal effect)
# Outline: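 Cells (HEK293T, luciferase-tagged ATAD5) are seeded at 2,000 per well, dosed with compound or DMSO vehicle, and incubated 15.5 hr at 37C and 5% CO2. CellTiter-Fluor is added for 30 min before fluorescence is measured.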
# [5] = qHTS assay for small molecule disruptors of the mitochondrial membrane potential - cell viability (AID 720634; calls by dose curve;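 also: human HepG2 liver cancer cells; series mostly up to about 83 µM; nearly all actives have a fitted effect of over 20% in size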)
# Outline: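 Cytotoxicity was measured by ATP quantitation in HepG2 wells that had first been treated with compound for 1 hr and stained with m-MPI dye; CellTiter-Glo incubation was 30 min at room temperature.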
# [6] = qHTS assay to test for compound auto fluorescence at 590 nm (red) in HepG2 cells (AID 720674)
# Outline: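 Fluorescence at 590 nm emission following 540 nm excitation was recorded from HepG2 wells one hour after compound transfer, with DMSO-only wells as vehicle and Rose Bengal sodium equivalency as the scale.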
# [7] = qHTS assay to test for compound auto fluorescence at 535 nm (green) in HepG2 cells (AID 720675)
# [8] = qHTS assay to test for compound auto fluorescence at 590 nm (red) in HEK293 cells (AID 720679)
# Outline: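 Autofluorescence equivalency to Rose Bengal sodium, 540/590nm, in HEK293 cells exposed overnight to 23 nL compound per well.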
# [9] = qHTS assay to test for compound auto fluorescence at 535 nm (green) in HEK293 cells (AID 720680)
# [10] = qHTS assay to test for compound auto fluorescence at 460 nm (blue) in HEK293 cell free culture (AID 720681)
# Outline: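 Compounds were added to cell-free DMEM with 10% FBS and fluorescence read directly. The blue channel used 405 nm excitation and 460 nm emission, with triamterene as the reference fluorophore.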
# [11] = qHTS assay to test for compound auto fluorescence at 535 nm (green) in HEK293 cell free culture (AID 720682)
# Outline: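 Each library compound, or DMSO control, is added by pintool to medium alone, comprising DMEM and 10% FBS. Emission at 535 nm following 485 nm excitation is quantified against fluorescein.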
# [12] = qHTS assay to test for compound auto fluorescence at 590 nm (red) in HEK293 cell free culture (AID 720683)
# Outline: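 Cell-free wells of DMEM with 10% FBS received compound, and intrinsic fluorescence was read at excitation/emission 540/590 nm. Values expressed as equivalence to Rose Bengal sodium.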
# [13] = qHTS assay to test for compound auto fluorescence at 590 nm (red) in HepG2 cell free culture (AID 720684)
# Outline: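 Auto fluorescence equivalency versus Rose Bengal sodium, red channel Ex/Em 540/590 nm; compounds in cell-free MEM/10% FBS; DMSO vehicle control.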
# [14] = qHTS assay to test for compound auto fluorescence at 460 nm (blue) in HepG2 cell free culture (AID 720685)
# Outline: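 Cell-free plates of MEM plus 10% FBS received 23 nL compound or DMSO vehicle; blue-channel (405/460 nm) intensity scored against triamterene as reference fluorophore.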
# [15] = qHTS assay to test for compound auto fluorescence at 535 nm (green) in HepG2 cell free culture (AID 720686)
# [16] = qHTS assay to test for compound auto fluorescence at 460 nm (blue) in HepG2 cells (AID 720687)
# Outline: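 HepG2 cells in MEM with 10% FBS, attached overnight at 37 C, were exposed to compound or DMSO for 1 hr at 37 C, 5% CO2. Blue fluorescence was read at 405/460 nm, with triamterene as reference fluorophore.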
# [17] = qHTS assay for small molecule disruptors of the mitochondrial membrane potential (AID 720635); also: potency is read from the fitted curve at half-maximal effect
# Outline: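 HepG2 cells exposed to compound 1 hr at 37C, then Mito-MPS dye 30 min. Ratio read of aggregate (540/590 nm) versus monomer (490/535 nm) fluorescence.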
# [18] = qHTS assay to test for compound auto fluorescence at 460 nm (blue) in HEK293 cells (AID 720678)
# Outline: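 Auto fluorescence in the blue band was quantified as triamterene equivalency. HEK293 cells were seeded at 2,000/well, dosed after a 4-5 hr attachment, and kept overnight at 37C before the 405/460 nm reading.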
# [19] = biological target: Glucocorticoid receptor (Homo sapiens) (UniProt P04150); test: qHTS assay to identify small molecule agonists of the glucocorticoid receptor (GR) signaling pathway (AID 720691; active = well fitted activation curve with a large enough effect in the signal ratio in the repeat runs, not every such curve was filed as active; the % refers to the signal ratio)
# Outline: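 Steps: seed GR-bla HeLa cells, incubate 4 h at 37 C/5% CO2; pin-transfer DMSO-dissolved compounds; incubate 18 h at 37 C; add LiveBLAzer B/G FRET substrate; after 2 h at room temperature, measure fluorescence.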
# Chain of Glucocorticoid receptor (Homo sapiens) (P04150 whole entry, looked up): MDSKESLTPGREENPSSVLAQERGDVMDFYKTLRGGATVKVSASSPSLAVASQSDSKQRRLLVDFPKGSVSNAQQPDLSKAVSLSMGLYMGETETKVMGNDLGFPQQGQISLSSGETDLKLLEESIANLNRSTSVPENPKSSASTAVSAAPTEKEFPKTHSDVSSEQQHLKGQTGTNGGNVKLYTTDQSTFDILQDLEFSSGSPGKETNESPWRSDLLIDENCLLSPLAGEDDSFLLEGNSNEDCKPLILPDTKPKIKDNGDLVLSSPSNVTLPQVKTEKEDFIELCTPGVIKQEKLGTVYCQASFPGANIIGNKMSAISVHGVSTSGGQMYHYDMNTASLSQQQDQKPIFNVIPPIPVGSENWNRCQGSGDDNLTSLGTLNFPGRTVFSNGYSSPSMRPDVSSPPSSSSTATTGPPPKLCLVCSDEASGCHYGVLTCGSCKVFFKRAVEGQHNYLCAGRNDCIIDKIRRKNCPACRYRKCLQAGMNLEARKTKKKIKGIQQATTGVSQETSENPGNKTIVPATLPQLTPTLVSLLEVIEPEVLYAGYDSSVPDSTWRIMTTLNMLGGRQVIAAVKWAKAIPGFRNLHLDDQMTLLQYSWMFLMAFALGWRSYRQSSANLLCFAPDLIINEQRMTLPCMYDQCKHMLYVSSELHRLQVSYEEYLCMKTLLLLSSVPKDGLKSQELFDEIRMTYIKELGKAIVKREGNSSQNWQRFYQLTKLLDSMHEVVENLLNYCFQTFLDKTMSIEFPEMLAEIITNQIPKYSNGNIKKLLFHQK
smiles,measurement,setting,value
CC(C)=CC(=O)C=C(C)C,Potency,[1],inactive
same,Potency,[2],inactive
same,Potency,[3],inactive
same,Potency,[4],inactive
same,Potency,[5],inactive
same,outcome,[6],inactive
same,outcome,[7],inactive
same,outcome,[8],inactive
same,outcome,[9],inactive
same,Potency,[10],inactive
same,outcome,[11],inactive
same,outcome,[12],inactive
same,outcome,[13],inactive
same,Potency,[14],inactive
same,outcome,[15],inactive
same,Potency,[16],inactive
O=C1c2ccccc2C(=O)c2c(O)c(O)cc(O)c21,Potency,[1],inactive
same,Potency,[2],inactive
same,Potency,[3],inactive
same,Potency,[5],inactive
same,Potency,[17],27.3 µM (active)
same,outcome,[6],inactive
same,outcome,[7],inactive
same,Potency,[18],inactive
same,outcome,[8],inactive
same,outcome,[9],inactive
same,Potency,[10],inactive
same,outcome,[11],inactive
same,outcome,[13],inactive
same,Potency,[14],inactive
same,outcome,[15],inactive
same,Potency,[16],inactive
same,Potency,[19],inactive
CC(=O)OCCN(CCOC(C)=O)c1ccc(N=Nc2ccc([N+](=O)[O-])cc2C#N)cc1,Potency,[1],inactive
same,Potency,[2],inactive
same,Potency,[3],inactive
same,Potency,[4],61.1 µM (active)
same,Potency,[17],6.86 µM (active)
same,outcome,[6],inactive
same,outcome,[7],inactive
same,Potency,[18],inactive
same,outcome,[8],inactive
same,outcome,[9],inactive
same,Potency,[10],inactive
same,outcome,[11],inactive
same,outcome,[12],inactive
same,outcome,[13],inactive
same,Potency,[14],inactive
same,outcome,[15],inactive
same,Potency,[16],inactive
same,Potency,[19],inactive
CCC=CC#N,Potency,[1],inactive
same,Potency,[2],inactive
same,Potency,[3],inactive
same,Potency,[4],inactive
same,Potency,[5],inactive
same,outcome,[6],inactive
same,outcome,[7],inactive
same,Potency,[18],inactive
same,outcome,[8],inactive
same,outcome,[9],inactive
same,Potency,[10],inactive
same,outcome,[11],inactive
same,outcome,[12],inactive
same,Potency,[14],inactive
same,outcome,[15],inactive
same,Potency,[16],inactive
same,Potency,[19],inactive
CC[C@]1(O)C[C@H]2CN(CCc3c([nH]c4ccccc34)[C@@](C(=O)OC)(c3cc4c(cc3OC)N(C=O)[C@H]3[C@@](O)(C(=O)OC)[C@H](OC(C)=O)[C@]5(CC)C=CCN6CC[C@]43[C@@H]65)C2)C1,Potency,[1],0.0084 µM (active)
same,Potency,[2],0.75 µM (active)
same,Potency,[3],inactive
same,Potency,[5],inactive
same,Potency,[17],3.76 µM (active)
same,outcome,[6],inactive
same,outcome,[7],inactive
same,Potency,[18],inactive
same,outcome,[8],inactive
same,outcome,[9],inactive
same,Potency,[10],inactive
same,outcome,[11],inactive
same,outcome,[12],inactive
same,outcome,[13],inactive
same,Potency,[14],inactive
same,outcome,[15],inactive
same,Potency,[16],inactive
same,Potency,[19],inactive
OC(CCN1CCCC1)(c1ccccc1)C1CCCCC1 (stereo unspecified),Potency,[1],inactive
same,Potency,[2],inactive
same,Potency,[3],inactive
same,Potency,[4],inactive
same,Potency,[5],inactive
same,"fluorescence, relative to Rose Bengal",[6],0.15% [at 18.6 µM]
same,"fluorescence, % of fluorescein control",[7],0.0313% [at 18.6 µM]
same,"fluorescence, % of triamterene",[18],0.0017% [at 18.6 µM]
same,"fluorescence, % of fluorescent control",[8],-0.0138% [at 18.6 µM]
same,"fluorescence, % of fluorescein",[9],6.8e-05% [at 18.6 µM]
same,"fluorescence, % of fluorescent control",[10],-0.0085% [at 18.6 µM]
same,activity change,[11],0.0202% [at 18.6 µM]
same,"fluorescence, % of fluorescent control",[12],-0.206% [at 18.6 µM]
same,"fluorescence, % of fluorescent control",[14],0.0206% [at 18.6 µM]
same,"fluorescence, % of fluorescein control",[15],-0.0329% [at 18.6 µM]
same,"fluorescence, % of fluorescent control",[16],0.0411% [at 18.6 µM]
same,Potency,[19],inactive
N#[N+]c1ccc2c(S(=O)(=O)[O-])cccc2c1O,Potency,[1],inactive
same,Potency,[2],inactive
same,Potency,[3],inactive
same,Potency,[4],inactive
same,Potency,[5],inactive
same,outcome,[6],inactive
same,outcome,[7],inactive
same,Potency,[18],inactive
same,outcome,[8],inactive
same,outcome,[9],inactive
same,Potency,[10],inactive
same,outcome,[11],inactive
same,outcome,[12],inactive
same,outcome,[13],inactive
same,Potency,[14],inactive
same,outcome,[15],inactive
same,Potency,[16],inactive
C=C(C)CCCC(C)CCO (stereo unspecified),Potency,[1],inactive
same,Potency,[2],inactive
same,Potency,[3],inactive
same,Potency,[4],inactive
same,Potency,[5],inactive
same,outcome,[6],inactive
same,outcome,[7],inactive
same,Potency,[18],inactive
same,outcome,[8],inactive
same,outcome,[9],inactive
same,Potency,[10],inactive
same,outcome,[11],inactive
same,outcome,[12],inactive
same,Potency,[14],inactive
same,outcome,[15],inactive
same,Potency,[16],inactive
